Screen size: about 340,000 compounds; about 1,700 (0.5%) were called active. This excerpt belongs to a sample that is enriched for actives. Values without a mark were called inactive. No stated cut-off is given here; in the data, active means inhibition above about 40%; inactive means the rest.
Molecular target: Cysteine protease ATG4B (Homo sapiens) (UniProt Q9Y4P1)
Assay: blockers of ATG4B cysteine protease activity – biochemical, fluorescence, uHTS, primary screen (AID 504462)
Details: ATG4B cleavage of LC3-PLA2, NBD-HPC fluorescence, 1 h; at 8.33 µM; hits give high values

Sequence of Cysteine protease ATG4B (Homo sapiens) (Q9Y4P1 whole entry, looked up): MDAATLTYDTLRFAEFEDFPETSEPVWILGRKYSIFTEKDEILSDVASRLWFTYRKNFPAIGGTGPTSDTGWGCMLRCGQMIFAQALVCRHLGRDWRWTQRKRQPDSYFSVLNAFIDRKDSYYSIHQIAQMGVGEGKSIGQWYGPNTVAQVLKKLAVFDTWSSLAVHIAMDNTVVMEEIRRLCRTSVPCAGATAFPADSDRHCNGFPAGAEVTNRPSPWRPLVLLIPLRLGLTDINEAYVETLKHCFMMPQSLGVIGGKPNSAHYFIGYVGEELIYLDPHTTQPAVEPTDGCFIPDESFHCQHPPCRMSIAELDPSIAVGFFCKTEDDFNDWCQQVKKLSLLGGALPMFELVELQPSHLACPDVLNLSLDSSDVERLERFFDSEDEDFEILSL

SMILES	inhibition
O=C(c1noc2c1CCCC2)N1CCc2ccccc2C1	0.28%
COC(=O)[C@@H](NC(=O)NCc1cccc(OC)c1)C(C)C	-0.62%
CCN(C[C@H]1N[C@@](CC)(C(=O)OC)[C@H]2C(=O)N(Cc3ccccc3)C(=O)[C@@H]12)S(=O)(=O)c1ccc(C(F)(F)F)cc1	1.74%
COC(=O)c1c(NC(=O)CSc2nncs2)sc2c1CCCCC2	-14.5%
CCNC(=S)Nc1cccc(Cl)c1C	-7.76%
Cc1ccccc1CCNC(=O)C1CCC(=O)N(Cc2ccc(Cl)cc2)C1 (configuration not stated)	0.05%
O=C(O)c1ccc(S(=O)(=O)N2CCOCC2)o1	0.56%
COc1ccccc1Oc1ccc(N/C=C2/CCCC2=O)cc1	1.94%
O=C(/C=C/c1ccc(Cl)cc1)N1CCN(c2ccccc2[N+](=O)[O-])CC1	41.9% (active)
Cc1c(Cl)c([N+](=O)[O-])nn1Cc1ccc(C(=O)N/N=C\c2cc(Cl)ccc2O)o1	64.3% (active)
CN(C)c1cc(N)c2ccccc2n1 (tested in a mixture with another compound)	-6.07%
COc1ccc(NC(=O)COc2ccc(C(=O)c3ccc(F)cc3)cc2)cc1S(N)(=O)=O	97.7% (active)
O=S(=O)(Oc1ccccc1C(=S)N1CCOCC1)c1ccc(Cl)cc1	2.25%
CCCc1[nH]nc2c1C(c1ccc(Br)s1)C(C#N)=C(N)O2 (configuration not stated)	-2.42%
O=C(CN1C(=O)C2C3C=CC(C3)C2C1=O)NCC1COc2ccccc2O1 (configuration not stated)	0.03%
CCS(=O)(=O)C1=NSC2=NC(=O)/C(=C\c3ccc(OS(=O)(=O)c4ccccc4)cc3)C(=N)N21	43.1% (active)
CCCc1[nH]nc2c1C(c1ccc(OC(=O)c3ccco3)cc1)C(C#N)=C(N)O2 (configuration not stated)	69.2% (active)
CCN1CCN(C(=O)c2ccc(CN(c3ccc(C)c(C)c3)S(C)(=O)=O)cc2)CC1	-3.29%
O=C(COC(=O)c1cccs1)NCc1cccs1	-10.9%
Cc1ccc(N=C2NC(=O)/C(=C/C=C/c3ccco3)S2)cc1C	47.9% (active)
CCC1OC(c2ccc([N+](=O)[O-])cc2)=Nc2ccccc21 (configuration not stated)	-2.62%
CC(C)(CNC(=O)c1cc(=O)[nH]c2ccccc12)N1CCOCC1	-6.8%
C=CCOC(=O)c1ccccc1C(=O)OCC=C	-32.7%
COc1ccc(NC(=O)CSc2nnc(Cc3ccccc3)c(=O)n2N)cc1	-4.35%
Cc1ccc(CCC(=O)Nc2ncc(Cc3cc(Cl)ccc3Cl)s2)o1	0.02%
COc1ccc(C(=O)CC(=O)c2ccc(C)cc2)c(O)c1	1.97%
O=C(COc1ccc(S(=O)(=O)NCc2ccccc2)cc1)N1CCOCC1	0.8%
